The target in experiment [1] is human Peroxisome Proliferator-activated Receptor delta (PPARd), PPARD (gene 5467) (UniProt Q03181). Description: ATG_PPARd_TRANS: Attagene TRANS-FACTORIAL HepG2 Assay for human Peroxisome Proliferator-activated Receptor delta (PPARd) (AID 2283002; active = hit-call score of the fitted dose curve at least 0.9, where 1 is the maximum). In outline: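 Cell-based TRANS reporter: HepG2, transient MRTU transfection, 24 h exposure. Readout = reporter mRNA (RT-PCR/CE, 6-FAM). Gain-of-signal fit vs DMSO control.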
human Peroxisome Proliferator-activated Receptor delta (PPARd), PPARD (gene 5467), sequence (Q03181 whole entry, looked up): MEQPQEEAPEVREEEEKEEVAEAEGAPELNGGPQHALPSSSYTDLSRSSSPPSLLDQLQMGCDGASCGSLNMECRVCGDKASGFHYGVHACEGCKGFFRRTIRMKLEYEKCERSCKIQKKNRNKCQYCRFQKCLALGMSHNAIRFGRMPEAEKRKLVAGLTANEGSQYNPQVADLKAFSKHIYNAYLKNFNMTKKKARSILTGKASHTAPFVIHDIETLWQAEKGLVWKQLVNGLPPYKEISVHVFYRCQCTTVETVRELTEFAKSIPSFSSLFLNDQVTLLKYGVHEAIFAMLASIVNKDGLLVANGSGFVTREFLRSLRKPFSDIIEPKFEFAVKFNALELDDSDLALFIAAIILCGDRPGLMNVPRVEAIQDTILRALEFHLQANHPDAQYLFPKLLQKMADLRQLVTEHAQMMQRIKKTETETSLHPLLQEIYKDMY

Read-out in experiment [2]: Intercellular Adhesion Molecule 1 (ICAM1), ICAM1 (gene 3383)
Description: BSK_3C_ICAM1: BioMAP Diversity Plus: 3C Assay for Intercellular Adhesion Molecule 1 (ICAM1) Biomarker Activity (AID 2283003). The settings on record: primary human endothelial cells (HUVEC); actives raise or lower the signal. Summed up: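 HUVEC primary cells stimulated under 3C conditions; ICAM1 measured by ELISA 24 h after compound dosing. Curves fitted bidirectionally against the DMSO baseline. Overt cytotoxicity checked by SRB staining of parallel cultures.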

Experiment [3] deals with human Retinoic Acid Receptor beta (RARb), RARB (gene 5915) (UniProt P10826). The experiment in a line: ATG_RARb_TRANS: Attagene TRANS-FACTORIAL HepG2 Assay for human Retinoic Acid Receptor beta (AID 2283004; active = hit-call score of the fitted dose curve at least 0.9, where 1 is the maximum). In outline: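 HepG2 cells transiently transfected with multiplexed GAL4-UAS reporter units expressing chimeric NR–Gal4 fusions; 24 h compound exposure. Reporter mRNA quantified by RT-PCR, 6-FAM labelling, HpaI digestion and capillary electrophoresis; gain-of-signal fitted against DMSO baseline.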
human Retinoic Acid Receptor beta (RARb), RARB (gene 5915), sequence (P10826 whole entry, looked up, the tested form may be a part): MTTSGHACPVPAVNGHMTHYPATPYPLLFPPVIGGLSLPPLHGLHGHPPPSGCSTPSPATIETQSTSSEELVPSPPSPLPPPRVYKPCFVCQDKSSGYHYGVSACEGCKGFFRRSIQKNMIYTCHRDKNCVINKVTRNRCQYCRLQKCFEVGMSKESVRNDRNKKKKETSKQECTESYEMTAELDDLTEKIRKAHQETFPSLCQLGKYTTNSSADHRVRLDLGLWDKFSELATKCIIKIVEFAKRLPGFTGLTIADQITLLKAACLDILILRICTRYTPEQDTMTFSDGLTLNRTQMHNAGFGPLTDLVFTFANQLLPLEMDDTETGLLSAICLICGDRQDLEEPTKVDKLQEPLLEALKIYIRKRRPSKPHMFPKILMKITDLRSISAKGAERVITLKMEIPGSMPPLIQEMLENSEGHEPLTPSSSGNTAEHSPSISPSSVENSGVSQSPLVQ

The target of experiment [4] is Retinoic acid receptor alpha (Homo sapiens) (UniProt P10276). Description: ATG_RARa_TRANS: Attagene TRANS-FACTORIAL HepG2 Assay for human Retinoic Acid Receptor alpha (RARa) (AID 2283005; active = hit-call score of the fitted dose curve at least 0.9, where 1 is the maximum). Summed up: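 Reporter transcripts, measured by RT-PCR with fluorescent labeling and capillary electrophoresis after 24 h dosing, reflect activity of an exogenous human RARa–GAL4 fusion in transiently transfected HepG2. Fitted for increase relative to DMSO.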

Experiment [5] can be described thus: BSK_3C_Proliferation: Cell Proliferation Assessment in the BioMAP Diversity Plus: 3C Assay (AID 2283006).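 As to AC50: potency may reflect either rise or fall in cell number versus DMSO.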 The settings on record: primary human endothelial cells (HUVEC). Summed up: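 Subconfluent HUVEC (3C system) cultured with chemical; relative cell number read at 48 h by sulforhodamine B total-protein staining (0.1% SRB after 10% TCA fixation, 560 nm). Bidirectional fit relative to DMSO.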

The target in experiment [6] is Peroxisome proliferator-activated receptor gamma (Homo sapiens) (UniProt P37231). Description: ATG_PPARg_TRANS: Attagene TRANS-FACTORIAL HepG2 Assay for human Peroxisome Proliferator-activated Receptor-gamma (PPARg) (AID 2283007; active = hit-call score of the fitted dose curve at least 0.9, where 1 is the maximum). Summed up:
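Twenty-four hours after chemical dosing of transiently transfected HepG2 cells, isolated RNA was converted to cDNA, reporter sequences amplified and 6-FAM-labelled, then HpaI-digested and analysed by capillary electrophoresis. Signal increase against DMSO was fitted.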

Experiment [7] concerns the target human RAR-related Orphan Receptor beta (RORb), RORB (gene 6096) (UniProt Q92753). The experiment in a line: ATG_RORb_TRANS: Attagene TRANS-FACTORIAL HepG2 Assay for human RAR-related Orphan Receptor beta (RORb) (AID 2283010; active = hit-call score of the fitted dose curve at least 0.9, where 1 is the maximum). In outline: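 HepG2 cells transiently transfected with GAL4-UAS reporter units expressing chimeric NR-Gal4 protein; reporter mRNA measured 24 h after dosing by RT-PCR, 6-FAM labelling and capillary electrophoresis. Gain-of-signal fitted relative to DMSO baseline.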

Experiment [8] has as its target human Retinoid X Receptor beta (RXRb), RXRB (gene 6257) (UniProt P28702). Description: ATG_RXRb_TRANS: Attagene TRANS-FACTORIAL HepG2 Assay for human Retinoid X Receptor beta (RXRb) (AID 2283013; active = hit-call score of the fitted dose curve at least 0.9, where 1 is the maximum). In outline: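 HepG2 cells were transiently transfected with multiplexed GAL4-UAS reporters and a chimeric RXRb-Gal4 construct, then exposed for 24 h. Reporter mRNA was quantified by RT-PCR, FAM labeling, HpaI digestion and capillary electrophoresis; gain of signal was scored against DMSO.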

Experiment [9] deals with human Thyroid Receptor alpha (THRa1), THRA (gene 7067) (UniProt P10827). Description: ATG_THRa1_TRANS: Attagene TRANS-FACTORIAL HepG2 Assay for human Thyroid Receptor alpha (THRa1) (AID 2283014; active = hit-call score of the fitted dose curve at least 0.9, where 1 is the maximum). In outline: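 HepG2 cells transiently transfected with multiplexed GAL4-UAS reporter units for exogenous chimeric THRa1-Gal4; reporter mRNA measured 24 h after dosing by RT-PCR, 6-FAM labelling, HpaI digestion and capillary electrophoresis. Gain-of-signal fitted versus DMSO baseline.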
human Thyroid Receptor alpha (THRa1), THRA (gene 7067), sequence (P10827 whole entry, looked up, the tested form may be a part): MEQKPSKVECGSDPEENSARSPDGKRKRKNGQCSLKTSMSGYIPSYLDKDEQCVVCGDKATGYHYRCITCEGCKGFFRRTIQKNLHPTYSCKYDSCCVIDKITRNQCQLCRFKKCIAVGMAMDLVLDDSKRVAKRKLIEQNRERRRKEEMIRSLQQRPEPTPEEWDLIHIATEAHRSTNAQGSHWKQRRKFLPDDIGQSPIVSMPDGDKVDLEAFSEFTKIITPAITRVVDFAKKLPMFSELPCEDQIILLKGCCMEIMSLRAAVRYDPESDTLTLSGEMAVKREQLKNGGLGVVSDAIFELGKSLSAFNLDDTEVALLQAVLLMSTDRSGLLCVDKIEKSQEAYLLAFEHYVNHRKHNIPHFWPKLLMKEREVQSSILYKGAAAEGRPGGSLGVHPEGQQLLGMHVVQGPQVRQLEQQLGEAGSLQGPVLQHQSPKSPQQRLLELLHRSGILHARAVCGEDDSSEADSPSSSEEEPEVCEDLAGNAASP

Read-out in experiment [10]: E-selectin (Homo sapiens) (UniProt P16581)
The experiment in a line: BSK_3C_Eselectin: BioMAP Diversity Plus: 3C Assay for Eselectin Biomarker Activity (AID 2283015).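 As to outcome: cell surface E-selectin protein quantified by ELISA 24 h after dosing.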 The settings on record: primary human endothelial cells (HUVEC); actives raise or lower the signal. In outline:
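Primary human umbilical vein endothelial cells (3C system) were dosed with chemical and cell-surface E-selectin measured by ELISA 24 h later. Bidirectional curve fitting used DMSO as negative control and baseline.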

Read-out in experiment [11]: Interleukin-1 alpha (IL1a), IL1A (gene 3552)
Description: BSK_BE3C_IL1a: BioMAP Diversity Plus: BE3C Assay for Interleukin-1 alpha (IL1a) Biomarker Activity (AID 2283016). The settings on record: primary human bronchial epithelial cells; actives raise or lower the signal. Summed up: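 Human primary bronchial epithelial cells, 24 h chemical exposure; IL-1a quantified by ELISA, fitted bidirectionally against DMSO. Cytotoxicity assessed in parallel by SRB total-protein staining at the time of measurement.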

Read-out in experiment [12]: Monocyte Chemoattractant Protein-1 (MCP1), CCL2 (gene 6347)
Description: BSK_3C_MCP1: BioMAP Diversity Plus: 3C Assay for Monocyte Chemoattractant Protein-1 (MCP1) Biomarker Activity (AID 2283017). The settings on record: primary human endothelial cells (HUVEC); actives raise or lower the signal. Summed up:
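Primary human umbilical vein endothelial cells (3C system) were exposed to test chemical for 24 h, after which MCP-1 was quantified by ELISA. Activity was fitted bidirectionally against DMSO as negative control and baseline.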

Read-out in experiment [13]: Monocyte Chemoattractant Protein-1 (MCP1), CCL2 (gene 6347)
The experiment in a line: BSK_4H_MCP1: BioMAP Diversity Plus: 4H Assay for Monocyte Chemoattractant Protein-1 (MCP1) Biomarker Activity (AID 2283018). The settings on record: primary human endothelial cells (HUVEC); actives raise or lower the signal. In outline: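 Human umbilical vein endothelial cells (4H system) exposed to chemicals for 24 h in 96-well format. MCP-1 measured by ELISA; bidirectional fitting against DMSO, with SRB total-protein staining in parallel cultures for cytotoxicity.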

Read-out in experiment [14]: Human Leukocyte Antigen - DR isotype (HLADR), HLA-DRA (gene 3122)
Description: BSK_3C_HLADR: BioMAP Diversity Plus: 3C Assay for Human Leukocyte Antigen - DR isotype (HLADR) Biomarker Activity (AID 2283019). The settings on record: primary human endothelial cells (HUVEC); actives raise or lower the signal. In outline: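 Primary human umbilical vein endothelial cells (3C system) were dosed with compound and cell-surface HLA-DR was quantified by ELISA at 24 h. Activity was fitted bidirectionally against DMSO as negative control and baseline.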

Read-out in experiment [15]: Interleukin-8 (IL8), CXCL8 (gene 3576)
Description: BSK_3C_IL8: BioMAP Diversity Plus: 3C Assay for Interleukin-8 (IL8) Biomarker Activity (AID 2283020). The settings on record: primary human endothelial cells (HUVEC); actives raise or lower the signal. In outline:
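Primary human umbilical vein endothelial cells were dosed for 24 h. IL-8 was quantified by ELISA and fitted bidirectionally against DMSO. Cytotoxicity was assessed in parallel cultures by SRB staining at 560 nm.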

Read-out in experiment [16]: Monokine induced gamma interferon (MIG), CXCL9 (gene 4283)
Description: BSK_3C_MIG: BioMAP Diversity Plus: 3C Assay for Monokine induced gamma interferon (MIG) Biomarker Activity (AID 2283021). The settings on record: primary human endothelial cells (HUVEC); actives raise or lower the signal. Summed up:
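HUVEC primary endothelial cultures dosed with chemical; MIG quantified by ELISA at 24 h. Data fitted bidirectionally against DMSO control, with parallel SRB total-protein staining for cytotoxicity.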

Experiment [17] has as its target Nuclear receptor subfamily 1 group I member 2 (Homo sapiens) (UniProt O75469). Description: ATG_PXR_TRANS: Attagene TRANS-FACTORIAL HepG2 Assay for human Pregnane X Receptor (PXR) (AID 2283008; active = hit-call score of the fitted dose curve at least 0.9, where 1 is the maximum). In outline:
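Fluorescence intensity of FAM-labelled, HpaI-digested reporter amplicons, separated by capillary electrophoresis, quantifies induction. HepG2 cells with PXR-Gal4 trans-reporter system were exposed 24 h; DMSO defines baseline.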

Experiment [18] addresses human RAR-related Orphan Receptor gamma (RORg), RORC (gene 6097) (UniProt P51449). The experiment in a line: ATG_RORg_TRANS: Attagene TRANS-FACTORIAL HepG2 Assay for human RAR-related Orphan Receptor gamma (RORg) (AID 2283011; active = hit-call score of the fitted dose curve at least 0.9, where 1 is the maximum). In outline:
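Readout: reporter transcript induction (RT-PCR, fluorescent primer extension, capillary electrophoresis) after 24 h compound exposure of transiently transfected HepG2 cells carrying a RORg-Gal4 chimera and GAL4-UAS reporters; DMSO served as baseline, with increasing signal fitted.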

In experiment [19] the target is human Peroxisome Proliferator-activated Receptor alpha (PPARa), PPARA (gene 5465) (UniProt Q07869). Description: ATG_PPARa_TRANS: Attagene TRANS-FACTORIAL HepG2 Assay for human Peroxisome Proliferator-activated Receptor alpha (PPARa) (AID 2283001; active = hit-call score of the fitted dose curve at least 0.9, where 1 is the maximum). In outline: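 Read-out is fluorescence of reporter cDNA fragments resolved by capillary electrophoresis after RT-PCR. Human HepG2 liver cells carried transfected PPARa-Gal4 chimera and GAL4-UAS reporter units, treated 24 h; activity scored as increase over DMSO.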
human Peroxisome Proliferator-activated Receptor alpha (PPARa), PPARA (gene 5465), sequence (Q07869 whole entry, looked up, the tested form may be a part): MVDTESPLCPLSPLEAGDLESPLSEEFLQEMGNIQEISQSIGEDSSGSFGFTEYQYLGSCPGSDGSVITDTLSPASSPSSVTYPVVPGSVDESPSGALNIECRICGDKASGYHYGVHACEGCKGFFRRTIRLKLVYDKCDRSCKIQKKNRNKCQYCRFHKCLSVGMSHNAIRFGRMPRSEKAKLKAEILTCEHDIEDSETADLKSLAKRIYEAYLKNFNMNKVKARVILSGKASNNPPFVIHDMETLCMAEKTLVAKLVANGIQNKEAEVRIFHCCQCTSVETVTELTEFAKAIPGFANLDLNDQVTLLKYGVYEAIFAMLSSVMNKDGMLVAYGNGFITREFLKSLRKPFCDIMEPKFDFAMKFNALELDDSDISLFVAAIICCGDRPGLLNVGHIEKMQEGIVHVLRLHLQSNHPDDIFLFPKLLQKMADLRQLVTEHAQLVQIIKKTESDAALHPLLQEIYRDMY

Records with an inconclusive call do not appear. A structure can be active in one record and inactive in another. The source made the active and inactive calls. The calls were made as follows, unless noted: active = hit-call score of the fitted dose curve at least 0.9, where 1 is the maximum; inactive = score below 0.9.

human Retinoid X Receptor beta (RXRb), RXRB (gene 6257), sequence (P28702 whole entry, looked up, the tested form may be a part): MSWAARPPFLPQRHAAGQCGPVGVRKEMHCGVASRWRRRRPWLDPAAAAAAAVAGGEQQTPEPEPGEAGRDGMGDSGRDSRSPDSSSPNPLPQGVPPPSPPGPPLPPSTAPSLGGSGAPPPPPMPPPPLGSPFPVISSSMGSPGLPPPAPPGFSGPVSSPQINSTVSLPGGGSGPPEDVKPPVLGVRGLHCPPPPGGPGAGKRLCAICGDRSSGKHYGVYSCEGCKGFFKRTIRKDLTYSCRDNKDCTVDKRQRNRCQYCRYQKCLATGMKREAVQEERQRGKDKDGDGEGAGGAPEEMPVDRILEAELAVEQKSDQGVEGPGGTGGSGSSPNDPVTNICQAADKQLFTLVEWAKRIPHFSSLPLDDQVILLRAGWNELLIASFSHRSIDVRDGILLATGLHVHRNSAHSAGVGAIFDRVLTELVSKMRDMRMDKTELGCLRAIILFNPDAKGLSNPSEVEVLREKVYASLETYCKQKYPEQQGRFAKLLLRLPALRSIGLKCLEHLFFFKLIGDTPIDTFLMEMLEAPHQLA
human RAR-related Orphan Receptor beta (RORb), RORB (gene 6096), sequence (Q92753 whole entry, looked up, the tested form may be a part): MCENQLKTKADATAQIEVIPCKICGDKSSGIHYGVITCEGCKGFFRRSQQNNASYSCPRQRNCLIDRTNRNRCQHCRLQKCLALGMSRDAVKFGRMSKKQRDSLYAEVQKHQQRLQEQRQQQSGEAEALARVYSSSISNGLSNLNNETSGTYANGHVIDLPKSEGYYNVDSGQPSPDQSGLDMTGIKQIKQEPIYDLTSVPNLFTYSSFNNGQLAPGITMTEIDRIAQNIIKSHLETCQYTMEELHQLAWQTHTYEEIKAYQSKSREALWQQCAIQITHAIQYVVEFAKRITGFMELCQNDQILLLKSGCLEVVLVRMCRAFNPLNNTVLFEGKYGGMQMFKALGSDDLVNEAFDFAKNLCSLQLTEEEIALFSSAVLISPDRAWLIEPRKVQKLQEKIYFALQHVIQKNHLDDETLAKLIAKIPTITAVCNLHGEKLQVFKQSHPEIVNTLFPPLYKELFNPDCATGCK
Peroxisome proliferator-activated receptor gamma (Homo sapiens), sequence (P37231 whole entry, looked up): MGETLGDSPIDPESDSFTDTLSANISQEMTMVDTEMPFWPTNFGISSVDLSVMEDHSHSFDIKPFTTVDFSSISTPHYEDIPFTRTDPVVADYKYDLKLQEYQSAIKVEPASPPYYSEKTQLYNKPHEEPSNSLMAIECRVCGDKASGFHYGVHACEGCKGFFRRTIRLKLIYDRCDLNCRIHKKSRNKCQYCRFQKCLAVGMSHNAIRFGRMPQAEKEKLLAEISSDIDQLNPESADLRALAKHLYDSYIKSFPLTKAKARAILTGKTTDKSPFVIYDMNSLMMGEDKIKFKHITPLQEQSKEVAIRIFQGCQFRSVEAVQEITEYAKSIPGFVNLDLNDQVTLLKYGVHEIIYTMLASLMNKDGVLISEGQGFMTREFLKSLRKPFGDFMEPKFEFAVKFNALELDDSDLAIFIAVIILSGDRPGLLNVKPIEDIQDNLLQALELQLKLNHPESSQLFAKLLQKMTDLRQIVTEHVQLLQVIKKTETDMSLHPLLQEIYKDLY
Nuclear receptor subfamily 1 group I member 2 (Homo sapiens), sequence (O75469 whole entry, looked up, the tested form may be a part): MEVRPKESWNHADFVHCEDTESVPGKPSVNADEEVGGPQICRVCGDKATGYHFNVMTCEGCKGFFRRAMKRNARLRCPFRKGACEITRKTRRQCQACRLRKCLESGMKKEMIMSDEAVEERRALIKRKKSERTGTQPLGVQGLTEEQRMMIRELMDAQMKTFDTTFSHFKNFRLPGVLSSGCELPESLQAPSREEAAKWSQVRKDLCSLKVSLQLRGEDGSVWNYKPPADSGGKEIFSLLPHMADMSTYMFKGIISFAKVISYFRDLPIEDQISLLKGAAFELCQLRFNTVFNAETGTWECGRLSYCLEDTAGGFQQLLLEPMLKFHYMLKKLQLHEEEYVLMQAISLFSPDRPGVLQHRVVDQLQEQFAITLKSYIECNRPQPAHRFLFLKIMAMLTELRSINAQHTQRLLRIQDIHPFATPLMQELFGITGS
E-selectin (Homo sapiens), sequence (P16581 whole entry, looked up): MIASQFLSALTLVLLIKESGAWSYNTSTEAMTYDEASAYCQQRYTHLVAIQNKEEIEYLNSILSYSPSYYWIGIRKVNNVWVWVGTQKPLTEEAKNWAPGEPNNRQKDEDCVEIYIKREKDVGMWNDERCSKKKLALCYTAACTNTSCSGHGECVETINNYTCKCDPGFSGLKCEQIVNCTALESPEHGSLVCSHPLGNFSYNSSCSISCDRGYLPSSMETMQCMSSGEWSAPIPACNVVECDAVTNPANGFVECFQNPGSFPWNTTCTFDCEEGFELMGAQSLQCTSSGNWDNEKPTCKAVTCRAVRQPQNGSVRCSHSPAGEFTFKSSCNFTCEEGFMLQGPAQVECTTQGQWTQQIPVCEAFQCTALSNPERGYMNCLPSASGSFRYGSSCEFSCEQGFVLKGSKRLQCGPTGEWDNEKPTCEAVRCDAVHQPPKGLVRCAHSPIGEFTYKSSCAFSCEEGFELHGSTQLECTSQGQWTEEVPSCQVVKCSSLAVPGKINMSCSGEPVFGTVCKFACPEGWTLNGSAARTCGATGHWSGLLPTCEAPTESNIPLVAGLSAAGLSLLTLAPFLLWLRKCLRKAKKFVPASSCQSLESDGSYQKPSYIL
human RAR-related Orphan Receptor gamma (RORg), RORC (gene 6097), sequence (P51449 whole entry, looked up, the tested form may be a part): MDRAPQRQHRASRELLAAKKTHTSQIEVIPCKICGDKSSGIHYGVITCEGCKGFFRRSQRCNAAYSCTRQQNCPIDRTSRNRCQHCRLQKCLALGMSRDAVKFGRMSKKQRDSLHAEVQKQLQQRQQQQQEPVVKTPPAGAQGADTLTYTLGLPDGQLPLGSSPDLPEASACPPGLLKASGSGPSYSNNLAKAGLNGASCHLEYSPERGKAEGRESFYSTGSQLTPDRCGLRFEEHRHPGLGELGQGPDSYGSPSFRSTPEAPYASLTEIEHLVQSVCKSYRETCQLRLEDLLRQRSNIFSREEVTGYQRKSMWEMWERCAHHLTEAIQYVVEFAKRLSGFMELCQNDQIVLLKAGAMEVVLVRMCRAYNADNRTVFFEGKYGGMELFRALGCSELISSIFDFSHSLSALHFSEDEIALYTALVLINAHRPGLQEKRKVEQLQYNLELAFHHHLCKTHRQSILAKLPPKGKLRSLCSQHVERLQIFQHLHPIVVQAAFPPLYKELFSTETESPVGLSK

As for `CCCCCCCC[Si](OCC)(OCC)OCC`, the molecule was called inactive in experiment [1], in [2], in experiment [3], in [4], in [6] and in experiment [7]. The result in experiment [8], in [9], in experiment [11] and in [16] was inactive. Further, the AC50 was 18.4 µM (active) in experiment [5]; 26.8 µM (active) in experiment [8]; 17.5 µM (active) in [10]; 31.2 µM (active) in [12]; 29.5 µM (active) in experiment [13]; 23.3 µM (active) in experiment [14]. For the same molecule, in experiment [15], the AC50 is 30 µM (active).
For the molecule `CCCCCCCCN(C)CCCCCCCC`, the molecule was called inactive in experiment [1], in experiment [2], in experiment [3], in experiment [5], in experiment [17] and in [7]. Moreover, the call in experiment [9], in experiment [10], in experiment [11], in experiment [12], in experiment [13] and in experiment [14] was inactive. Also, the result in experiment [15] and in [16] was inactive. Moreover, in experiment [8], the AC50 was 43.5 µM (active).
In the case of `Cc1cc2c(cc1C(F)(F)F)N(C(=O)Nc1ccc(Oc3cccnc3C)nc1)CC2`, the molecule was classed as inactive in [1], in experiment [2], in experiment [3], in [6], in experiment [17] and in experiment [18]. Further, the molecule was classed as inactive in experiment [8], in experiment [9], in [10], in experiment [11], in experiment [12] and in [13]. Further, in experiment [16], the outcome was inactive. Further, the AC50 in experiment [5] was 9.22 µM (active); in experiment [14] it was 18.4 µM (active); in experiment [15], 0.889 µM (active).
Regarding `O=C(O)Cn1c(=O)n(Cc2ccc(Br)cc2F)c(=O)c2ccc(Cl)cc21`, the outcome in [19], in experiment [2], in experiment [5], in experiment [18], in experiment [10] and in experiment [11] was inactive. Further, the result in experiment [12], in experiment [13], in experiment [14], in [15] and in [16] was inactive. The AC50 in [6] is 6.18 µM (active); in experiment [17], 11 µM (active).
Take `C[C@]12CC[C@@H]3c4ccc(O)cc4CC[C@H]3[C@@H]1CCC2=O`: the molecule was classed as inactive in experiment [19], in [2], in [7], in experiment [10], in experiment [11] and in experiment [12]. Besides, the result in experiment [13], in experiment [15] and in experiment [16] was inactive. Moreover, the AC50 in experiment [5] is 20.7 µM (active); in [14], 31.7 µM (active).

A word on the AC50: it is the concentration giving half of the maximal activity seen.
